Laboratory results published in PubChem BioAssay (NCI).
Compounds without any hit were thinned out: in the full panel of roughly 83,000, 20% have a hit.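 Assay: single dose, 48 h. Readout: percent growth (0 = no net growth; negative = cell death). Active: <10.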 A number with no mark means an inactive call. The source made the active and inactive calls.

What was measured:
Test in all cases: NCI-60 one-dose screen, 48 h (100 = growth as untreated, 0 = no growth, -100 = all killed)
Conditions in all cases: 10 µM unless noted
[1] = tested on: NCI-H23 lung
[2] = tested on: NCI-H322M lung
[3] = tested on: HOP-62 NSCLC
[4] = tested on: NCI-H460 lung
[5] = tested on: HOP-92 NSCLC
[6] = tested on: NCI-H522 lung
[7] = tested on: A549/ATCC NSCLC
[8] = tested on: 786-0 renal
[9] = tested on: COLO 205 colon
[10] = tested on: DU-145 prostate
[11] = tested on: K-562 leukemia
[12] = tested on: MALME-3M melanoma
[13] = tested on: MDA-MB-231 breast
[14] = tested on: RXF 393 renal
[15] = tested on: SF-268 CNS
[16] = tested on: SF-295 CNS
[17] = tested on: SF-539 CNS
[18] = tested on: UACC-257 melanoma
[19] = tested on: M14 melanoma
[20] = tested on: HCT-15 colon

Row | Compound | growth [1] | growth [2] | growth [3] | growth [4] | growth [5] | growth [6] | growth [7] | growth [8] | growth [9] | growth [10] | growth [11] | growth [12] | growth [13] | growth [14] | growth [15] | growth [16] | growth [17] | growth [18] | growth [19] | growth [20]
1 | COc1ccc(C2C3=C(COC3=O)N(CCO)c3cc4c(cc32)CCC4)cc1OC (stereo not given) | 29.8% | 35.3% | 31.6% | -15.1% (active) | 91.9% | -33.7% (active) | 19.5% | 26.7% | 14.9% | -28.1% (active) | 14.7% | 42.8% | 24.7% | -42.7% (active) | 49.1% | -2.08% (active) | -20.4% (active) | 43.6% | -18.4% (active) | 21.8%
2 | Nc1ccccc1-c1ccc(-c2ccc(Cl)cc2)c2c1[nH]c1ccccc12 | 77% | 64% | 79.5% | 88.6% | 7.99% (active) | 73.5% | 67.9% | 76.5% | 78.5% | 75.9% | 58.9% | 90.2% | 62.2% | 53.4% | 64.8% | 88.2% | 86.3% | 81% | 49.3% | 73.2%
3 | c1ccc2c(c1)oc1cc3sccc3nc12 | 101% | 99.2% | 89.5% | 104% | 95.1% | 93% | 102% | 96.1% | 109% | 114% | 98.1% | 102% | 101% | 109% | 97.5% | 108% | 98.8% | 104% | 94.7% | 99.5%
4 | COc1ccc(Br)c(/C=C2\SC(=Nc3ccc(O)cc3)NC2=O)c1 | 92.1% | 99.8% | 96.2% | 102% | 83.2% | 77.2% | 87.2% | 82.8% | 102% | 98.1% | 84.4% | 89.6% | 108% | 83.7% | 74% | 98.3% | 85.4% | 102% | 97.8% | 79.3%
5 | CC[C@]1(O)C[C@@H]2CN(CCc3c([nH]c4ccccc34)[C@@](C(=O)OC)(c3cc4c(cc3OC)N(C)[C@H]3[C@@](O)(C(=O)OC)[C@H](OC(C)=O)[C@]5(CC)C=CCN6CC[C@]43[C@@H]65)C2)C1 | 26.8% | 39.9% | 35% | 4.41% (active) | -9.28% (active) | 4.5% (active) | 17.8% | 9.87% (active) | -10.8% (active) | -7.13% (active) | 15.3% | 40.9% | -15.3% (active) | 22.1% | 17.3% | 8.85% (active) | -2.89% (active) | 64.4% | 3.97% (active) | 14.6%
6 | O=C(c1nc2ccccc2[nH]1)C1C(c2cccc([N+](=O)[O-])c2)C2CC3CCCCC3N2[C@@]12C(=O)Nc1cc(Cl)ccc12 (stereo not given in full) | 37.3% | 42.2% | 48.1% | 9.08% (active) | 16.9% | 52.4% | 17.8% | 25.6% | 12.6% | 27% | 24.2% | 29.3% | 18.6% | -52.5% (active) | 39.9% | 24.8% | 48.4% | 43.5% | 21.5% | 20.9%
7 | COc1ccc(-c2nnc(COc3ccc(C(=O)/C=C/c4ccco4)cc3)o2)cc1 | 92.1% | 86.6% | 75.8% | 78.5% | 88.4% | 91.8% | 87% | 50.9% | 44.7% | 61.6% | 15.3% | 125% | 90% | 65% | 58.1% | -2.9% (active) | 55.9% | 105% | 98.8% | 68.3%
8 | CC(C)C[C@H](C(=O)N[C@H](C(N)=O)C(C)C)N1CC=CCN(OCc2ccccc2)S1(=O)=O | 111% [2.5 µM] | 105% [2.5 µM] | 99.3% [2.5 µM] | 110% [2.5 µM] | 82.9% [2.5 µM] | 86.4% [2.5 µM] | 94.5% [2.5 µM] | 102% [2.5 µM] | 105% [2.5 µM] | 131% [2.5 µM] | 100% [2.5 µM] | 113% [2.5 µM] | 93.4% [2.5 µM] | 111% [2.5 µM] | 108% [2.5 µM] | 114% [2.5 µM] | 99.9% [2.5 µM] | 91.2% [2.5 µM] | 100% [2.5 µM] | 104% [2.5 µM]
